The values below come from PubChem BioAssay (NCI).

Several values for one entry are separate records, joined by “and”; a condition that tells them apart may be missing. Equal entries are not always repeated. The panel holds about 83,000 compounds, 20% with a hit somewhere; the sample as a whole holds those more often.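 Each cell line was grown in a 96-well plate and treated with one concentration of compound for 48 hours. Values below 10 were considered active.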 Activity calls are given as the source filed them.

In the assay the test system is MDA-MB-468 breast. As to the kind of experiment: NCI-60 one-dose screen, 48 h (100 = growth as untreated, 0 = no growth, -100 = all killed). As to conditions: 10 µM unless noted.
For `Cc1ccc(S(=O)(=O)OC[C@@]2(C)CC[C@]3(C)CC[C@]4(C)C(=C3C2)C=C[C@@H]2[C@@]3(C)CCCNC(C)(C)[C@@H]3CC[C@]24C)cc1`, the growth is -88.5% (active).

Consider `NCC(=O)NS(=O)(=O)OC[C@H]1O[C@@H](n2cnc3c(N)ncnc32)[C@H](O)[C@@H]1O`, for which the growth is -34.3% (active).

For the compound `CCOC(=O)c1sc2ncnc(Nc3ccc4c(cnn4C(=O)Nc4ccc(C)c(Cl)c4)c3)c2c1C`, the growth is 95.1% (inactive).

Regarding `N#Cc1ccccc1OCC(=O)Nc1nc2c(s1)COc1ccccc1-2`, the growth was 98.7% (inactive).

Turning to `COc1ccc(N2CCN(C3=C(Cl)C(=O)C(C)=C(C)C3=O)CC2)cc1`, the growth was 74.1% (inactive).

Regarding `COc1cccc(NC(=O)Nc2ccc(Nc3ncnc4[nH]c(C)c(C)c34)cc2)c1`, the growth was 112% (inactive).

For `COC(=O)CCSC1=C(C)C(=O)c2ccccc2C1=O`, the growth is -24.5% (active).

`Cc1cc(C)c(NC(=O)c2sc3nc4c(cc3c2N)CN(Cc2ccccc2)CC4)c(C)c1`: the growth is 14% (inactive).

As for `COc1ccc(N2CCN(CC(=O)N3CCN(c4nnc(-c5ccccc5)c(-c5ccccc5)n4)CC3)CC2)cc1`, the growth was 50.6% (inactive).

Regarding `CCCCCCCCNC(=O)C(C)C`, the growth was 85.4% (inactive).

Regarding `COc1ccc(-c2cn[nH]c2-c2cc(OC)c(OC)c(OC)c2)cc1N`, the growth was -13.3% (active) and -29.2% (active).

Turning to `COc1cc(/C=C2\C(=O)N(c3c(Cl)cccc3Cl)c3ccccc32)cc(OC)c1OCCCCCCn1c2ccccc2c(=O)c2ccccc21`, the growth was 108% (inactive).

As to `Cc1ccc(-c2csc(N/N=C/c3nc4ccccc4n3C3CC3)n2)cc1`, the growth was 98.5% (inactive).

In the case of `OCCN1CCN(CC/C=C2/c3ccccc3Sc3ccc(C(F)(F)F)cc32)CC1`, the growth is 68.4% (inactive).

`Cc1ccc(-n2cc(/C=N/NC(=O)c3nc(N)n[nH]3)c(-c3ccc(S(C)(=O)=O)cc3)n2)cc1`: the growth was 105% (inactive).

Regarding `S=c1nc2oc(-c3ccccc3)c(-c3ccccc3)c2c(/N=C\c2ccco2)[nH]1`, the growth was 91.6% (inactive).

For `O=C(O)c1ccccc1Oc1cc(-c2ccco2)nc(OCCBr)n1`, the growth was 119% (inactive).

Consider `CC(=O)Nc1ccc(-c2cc3c(NCc4ccc(F)cc4)ncnc3s2)cc1`, for which the growth was 69.7% (inactive).

`FC(F)(F)c1cc(Nc2ccc3c(OCCCN4CCOCC4)cccc3n2)ccc1Cl`: the growth is 38.3% (inactive).

For `COc1cc2ncnc(Oc3cccc(NC(=O)Nc4cc(C(C)(C)C(F)(F)F)on4)c3)c2cc1OC`, the growth is 12.4% (inactive).

Turning to `CCCCn1c(C)nc2cc(Nc3nc(Cl)nc4nc[nH]c34)ccc21`, the growth was 44.3% (inactive).

As for `CNc1ncc2cc(-c3cc(NC(=O)NCCC(C)(C)C)c(F)cc3C)c(C)nc2n1`, the growth is 52.7% (inactive).

For `COC(=O)[C@]1(CCSC)N[C@H](c2cn(-c3ccccc3)nc2C)[C@@H]2C(=O)N(c3ccccc3)C(=O)[C@@H]21`, the growth was 108% (inactive).

Take `C=C(C)[C@@H]1CC[C@]2(C(=O)O)CC[C@]3(C)[C@H](CC[C@@H]4[C@@]5(C)C[C@@H](CC#Cc6ccc(Br)cc6)C(=O)C(C)(C)[C@@H]5CC[C@]43C)[C@@H]12`: the growth was 6.26% (active).

As for `CC(=O)NCC(=O)Nc1ccc(-c2nnc3ccccn23)nc1.CC(=O)NCC(=O)Nc1ccc(-c2nnc3ccccn23)nc1.[Pt+2]`, the growth is 116% (inactive).

In the case of `COc1ccc(/C=C/C(=O)Nc2cc(/C=C\c3cc(OC)c(OC)c(OC)c3)cc(OC)c2OC)cc1OC`, the growth was 17.5% (inactive).

`Cn1ccc2c(c1=O)C(=O)c1nccc3c1c-2nc1ccccc13`: the growth was -84.6% (active).

In the case of `CCCCCCCCOC(=O)c1c(C)[nH]c(/C=C2\N=C(c3ccc[nH]3)C=C2OC)c1C`, the growth is -25.7% (active).

Consider `COc1ccc(/C=C2\COc3ccc(O)cc3C2=O)cc1`, for which the growth was 85.7% (inactive).

Take `OCCNc1nc(NCCO)nc(Nc2ccc(C3=NN(c4cc(Cl)cc(Cl)c4)C(c4ccc(Cl)cc4)C3)cc2)n1` (stereo not given): the growth was -5.79% (active).

With `OCCNC(=S)Nc1ccc(-c2nc(N3C[C@H]4CC[C@@H](C3)O4)c3cccn3n2)cc1`, the growth was -24.6% (active).

As for `CCCCC1=C(Br)C(=O)c2nc(C)ccc2C1=O`, the growth was 92.6% (inactive).

As for `C1CN(SSN2CCOCC2)CCO1`, the growth was -66.4% [100 µM] (active).

For the compound `COC(=O)[C@@H]1CCCN1C(=O)[C@@H]1CCCN1C(=O)[C@H](Cc1ccccc1)NC(=S)Nc1cc(C(F)(F)F)cc(C(F)(F)F)c1`, the growth was 89% (inactive).

For the compound `CC[C@H](Nc1ncnc2nc[nH]c12)c1nc2cccc(CC(=O)c3ccc(C(=O)NO)cc3)c2c(=O)n1-c1ccccc1`, the growth is 60.8% (inactive).

As to `CC(CCCC(=O)O)c1ccoc1` (stereo not given), the growth is 119% (inactive).

As to `Brc1ccccc1/C=N/Nc1nc(N/N=C/c2ccccc2Br)nc(N2CCOCC2)n1`, the growth was 90.3% (inactive).

On to `Cn1c(N2NC(=O)C(N=Nc3ccc(S(N)(=O)=O)cc3)C2=O)nc(-c2ccco2)c(C#N)c1=O` (stereo not given), for which the growth is -17.9% (active).

Consider `CN(C)C(=S)N=Nc1c(O)[nH]c2ccccc12`, for which the growth is -2.36% (active).

As for `Cc1ccc(NC(=O)COC(=O)c2ccc(S(=O)(=O)N3CCCCCC3)cc2)cc1`, the growth is 92.9% (inactive).
